Active and inactive are the calls of the source.

The values that follow come from PubChem BioAssay.

Test [1] concerns Human papillomavirus type 1a protein E7 (residues 44-93). The experiment in a line: small molecules binding HPV E7 44-93 – biochemical, small-molecule microarray, residues 44-93, 635 nm fluorescence, primary screen (AID 1108).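 Also: E7 fragment applied at 1 µg/mL in TBST for 1 h at 4 C; score combines spot fluorescence with its signal to noise ratio.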 Conditions: fluorescence 635 nm, higher = more signal.
Test [2] in a line: hepatitis C replication reporter changes, two-sided – Huh7 cells, luciferase reporter, HCV replication inhibitor project, primary screen (AID 1109).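 Also: huh7 hepatoma cells harbouring a luciferase neomycin HCV replicon reporter; luciferase luminescence as measure of HCV replicon replication; test concentration not given here.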 Conditions: Huh7 HCV replicon luciferase reporter, 48 h; higher = more signal.
The target of test [3] is Left-right determination factor 2 (Homo sapiens) (UniProt O00292). Description: small molecules binding LEFTY2 protein – biochemical, small-molecule microarray, 635 nm fluorescence scan, primary screen (AID 1110). Conditions: higher = more signal.
Test [4] addresses Calmodulin-1 (Homo sapiens) (UniProt P0DP23). The experiment in a line: small molecules binding calmodulin-1 with EGTA – biochemical, small-molecule microarray, Cy5-labelled CALM1, profiling panel (AID 1111).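 Also: labelled calmodulin applied in Tris saline Tween buffer holding calcium plus EGTA and DTT.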 Conditions: Cy5-CALM1 binding fluorescence, higher = more signal.
The target is the same in test [5]. Description: small molecules binding Ca-loaded calmodulin-1 – biochemical, small-molecule microarray, Cy5-labelled CALM1, plus calcium, artefact control for SMM control-protein annotation, profiling panel (AID 1112).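 Also: score merges spot fluorescence with signal to noise from triplicate slides.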 Conditions: Cy5-CALM1 binding fluorescence, higher = more signal.
Test [6] can be described thus: probe aWnt5a binding to arrayed compounds – biochemical, biotinylated probe, 635/667 nm fluorescence, primary screen (AID 1113).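 Also: score merges 667 nm fluorescence intensity with signal-to-noise per printed feature.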 Conditions: small-molecule microarray, higher = more signal.
Test [7] can be described thus: probe aShh binding to arrayed compounds – biochemical, biotinylated probe, 635/667 nm fluorescence, primary screen (AID 1114).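 Also: probe is biotin-labelled aShh protein from a stem cell growth factor screen; measures binding of labelled protein to compounds printed on the slide; score merges feature fluorescence at 667 nm with signal-to-noise.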 Conditions: small-molecule microarray, higher = more signal.
Test [8] is described as follows: probe aNog binding to arrayed compounds – biochemical, biotinylated probe, 635/667 nm fluorescence, primary screen (AID 1115).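 Also: probe is biotinylated aNog protein used at 0.15 µg/mL for 1 h at 4 C; z-score combines 667 nm fluorescence of each spot with its signal to noise.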 Conditions: small-molecule microarray, higher = more signal.
The target of test [9] is Torsin-1A-interacting protein 1 (Homo sapiens) (UniProt Q5JTV8). Description: compound microarray binding of lysate hLAP1 – cell lysate, small-molecule microarray, COS7 lysate, 635/667 nm fluorescence, primary screen (AID 1116). Conditions: 635 nm fluorescence, higher = more signal.
Test [10] concerns the target Alpha-bungarotoxin (Bungarus multicinctus) (UniProt P60615). Description: compounds binding labelled alpha-BTX control protein – biochemical, small-molecule microarray, Alexa647 label, 635/667 nm fluorescence, artefact control for SMM control protein annotation, profiling panel (AID 1117). Conditions: alpha-BTX-A647 binding fluorescence, higher = more signal.
A further test has as its target Albumin (Bos taurus) (UniProt P02769). Description: compounds binding labelled BSA control protein – biochemical, small-molecule microarray, Alexa647 label, 635/667 nm fluorescence, artefact control for SMM control protein annotation, profiling panel (AID 1118).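 Also: score merges 667 nm emission intensity and signal-to-noise per printed compound spot.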 Conditions: BSA-A647 binding, fluorescence 635 nm, higher = more signal.
Test [11] is described as follows: probe aXIP binding to arrayed compounds – biochemical, NeuroSMM set, 635/667 nm fluorescence, primary screen (AID 1119).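 Also: probe is the protein aXip251-270 applied at 1 µg/mL to compound-printed slides; binding of probe to printed compounds measured as 667 nm fluorescence plus signal to noise.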 Conditions: small-molecule microarray, higher = more signal, called active from +8 up or from −8 down.
Test [12] can be described thus: probe aNOTCH3 binding on compound microarray – biochemical, small-molecule microarray, 635/667 nm fluorescence, primary screen (AID 1120).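 Also: probe is a biotin-tagged antibody raised against NOTCH3 rather than NOTCH3 protein; score merges spot fluorescence near 667 nm with spot signal to noise.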 Conditions: higher = more signal.
Test [13] is described as follows: probe aNOTCH2 binding on compound microarray – biochemical, small-molecule microarray, 635/667 nm fluorescence, primary screen (AID 1121).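 Also: score merges feature fluorescence read at 667 nm with its signal to noise.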 Conditions: higher = more signal.
Test [14] deals with Carbonic anhydrase 2 (Homo sapiens) (UniProt P00918). The experiment in a line: compounds binding carbonic anhydrase 2 – biochemical, small-molecule microarray, Alexa647-labelled CAII, profiling panel (AID 1122). Conditions: CAII-A647 binding fluorescence, higher = more signal.
Test [15] is described as follows: COS7 lysate on small-molecule microarray, probe aHis, 635 nm (AID 1123).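 Also: z-score combines 667nm fluorescence intensity with signal-to-noise per printed compound spot.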 Conditions: COS7 cell lysate, fluorescence, higher = more signal.
Test [16] in a line: probe aLAP1 signal on lysate-treated microarray – cell lysate, small-molecule microarray, COS7 lysate, primary screen (AID 1124).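 Also: lysate comes from COS7 cells expressing LAP1 and is applied at 0.3 µg/mL; score merges spot fluorescence near 667 nm with signal-to-noise over triplicate slides.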 Conditions: probe aLAP1, fluorescence, higher = more signal.
The test system of the next test is Sam68 (KHDRBS1). Description: compounds binding KHDRBS1 protein – biochemical, small-molecule microarray, 635 nm fluorescence, primary screen (AID 1125).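 Also: score merges 667 nm channel intensity with signal to noise over triplicate slides.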 Conditions: higher = more signal.
Test [17] deals with Chordin-like protein 2 (CHRDL2). Description: compounds binding chordin-like 2 – biochemical, small-molecule microarray, 635 nm fluorescence, primary screen (AID 1126).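 Also: printed compound slides probed with Chrdl2 protein at 4 µg/mL for 1 h at 4 C; score merges 667 nm emission intensity with signal to noise over three replicate slides.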 Conditions: fluorescence 635 nm, higher = more signal.
Test [18] has as its target Concanavalin-A (Canavalia ensiformis) (UniProt P02866). Description: compounds binding concanavalin A lectin – biochemical, small-molecule microarray, Alexa647 label, 635 nm, artefact control for SMM control protein annotation, primary screen (AID 1127).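 Also: z combines 667 nm emission intensity with signal-to-noise across three replicate slides.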 Conditions: ConA-A647 binding fluorescence, higher = more signal.

Sequence of Concanavalin-A (Canavalia ensiformis) (P02866 whole entry, looked up): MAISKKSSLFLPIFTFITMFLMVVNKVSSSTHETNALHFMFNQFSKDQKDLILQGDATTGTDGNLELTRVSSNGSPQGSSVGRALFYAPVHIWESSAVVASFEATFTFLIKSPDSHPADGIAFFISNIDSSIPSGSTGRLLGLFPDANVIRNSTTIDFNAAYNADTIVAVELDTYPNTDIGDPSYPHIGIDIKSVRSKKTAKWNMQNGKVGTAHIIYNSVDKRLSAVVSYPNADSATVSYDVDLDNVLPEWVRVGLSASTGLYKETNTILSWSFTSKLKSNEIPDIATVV
Sequence of Left-right determination factor 2 (Homo sapiens) (O00292 whole entry, looked up): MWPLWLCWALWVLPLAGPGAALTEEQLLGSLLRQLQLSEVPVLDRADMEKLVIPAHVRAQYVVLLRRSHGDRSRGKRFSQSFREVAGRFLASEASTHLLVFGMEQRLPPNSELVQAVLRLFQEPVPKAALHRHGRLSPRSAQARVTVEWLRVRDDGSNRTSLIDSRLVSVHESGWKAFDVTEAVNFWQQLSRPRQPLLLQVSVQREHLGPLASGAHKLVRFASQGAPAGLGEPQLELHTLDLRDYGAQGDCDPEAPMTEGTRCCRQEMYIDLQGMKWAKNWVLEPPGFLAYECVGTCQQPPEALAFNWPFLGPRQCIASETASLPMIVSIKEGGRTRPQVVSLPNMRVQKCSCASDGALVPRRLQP
Sequence of Alpha-bungarotoxin (Bungarus multicinctus) (P60615 whole entry, looked up): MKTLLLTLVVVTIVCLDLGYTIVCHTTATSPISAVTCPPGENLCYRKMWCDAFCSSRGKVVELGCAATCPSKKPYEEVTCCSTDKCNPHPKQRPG
Sequence of Albumin (Bos taurus) (P02769 whole entry, looked up): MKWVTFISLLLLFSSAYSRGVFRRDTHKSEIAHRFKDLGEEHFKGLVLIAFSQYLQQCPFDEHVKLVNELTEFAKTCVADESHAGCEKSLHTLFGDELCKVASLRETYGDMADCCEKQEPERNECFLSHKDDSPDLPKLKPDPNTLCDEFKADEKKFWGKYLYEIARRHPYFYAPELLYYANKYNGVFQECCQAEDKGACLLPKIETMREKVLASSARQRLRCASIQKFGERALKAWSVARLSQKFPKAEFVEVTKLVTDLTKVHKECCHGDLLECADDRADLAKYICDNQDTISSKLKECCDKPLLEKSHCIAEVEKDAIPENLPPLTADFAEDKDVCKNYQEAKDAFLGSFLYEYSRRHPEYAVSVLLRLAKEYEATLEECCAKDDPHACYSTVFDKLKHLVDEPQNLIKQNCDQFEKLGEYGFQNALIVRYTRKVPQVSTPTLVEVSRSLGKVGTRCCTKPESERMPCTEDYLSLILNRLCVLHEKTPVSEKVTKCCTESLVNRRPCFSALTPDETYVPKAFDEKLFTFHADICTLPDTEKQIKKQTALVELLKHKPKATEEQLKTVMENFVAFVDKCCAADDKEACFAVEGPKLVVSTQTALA
Sequence of Torsin-1A-interacting protein 1 (Homo sapiens) (Q5JTV8 whole entry, looked up): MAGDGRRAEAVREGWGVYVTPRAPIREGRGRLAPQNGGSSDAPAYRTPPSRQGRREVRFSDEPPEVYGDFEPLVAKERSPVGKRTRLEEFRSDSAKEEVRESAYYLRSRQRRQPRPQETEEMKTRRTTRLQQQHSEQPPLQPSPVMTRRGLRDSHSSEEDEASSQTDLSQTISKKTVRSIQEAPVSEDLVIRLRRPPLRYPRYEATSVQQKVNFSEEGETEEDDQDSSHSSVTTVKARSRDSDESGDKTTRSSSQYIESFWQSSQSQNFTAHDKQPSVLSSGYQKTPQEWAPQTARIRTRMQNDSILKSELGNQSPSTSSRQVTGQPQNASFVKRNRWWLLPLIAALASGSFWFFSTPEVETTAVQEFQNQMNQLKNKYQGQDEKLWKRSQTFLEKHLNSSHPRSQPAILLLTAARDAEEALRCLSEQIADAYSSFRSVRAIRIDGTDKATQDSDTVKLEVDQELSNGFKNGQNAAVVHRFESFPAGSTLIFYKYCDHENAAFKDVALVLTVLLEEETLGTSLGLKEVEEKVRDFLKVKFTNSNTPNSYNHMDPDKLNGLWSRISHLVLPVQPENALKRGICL

Take `NCCCCCNC(=O)[C@H]1C[C@H]2C(=O)NCC(=O)N2[C@H]1c1cccc(OCCO)c1`: the composite z-score was 1.34 in test [1]; 0.296 in [3]; 0.828 in [4]; 0.8 in [5]; -0.157 in [6]; 0.158 in [7]. Besides, the composite z-score in [8] is -0.324; in [9] it was 0.86; in test [10], 1.51; with Albumin (Bos taurus) it was 0.0356; in test [12] it was 0.204; in test [13], -0.136. Besides, the composite z-score in test [14] was 0.429; in test [15] it was 1.12; in [16], 0.391; in the test with Sam68 (KHDRBS1), 1.32; in [17], 0.636; in test [18], 1.16. The same compound gave a z-score in test [2] of -0.786. In addition, the composite Z-score in test [11] is 0.131 (inactive).
For `O=C1O[C@@H](c2ccccc2)[C@@H](c2ccccc2)N2[C@@H](c3ccc(O)cc3)[C@]3(C(=O)Nc4ccc(C#CC5(O)CCCCCC5)cc43)[C@@H](C(=O)N3CCCCCCC3)[C@H]12`, the composite z-score was found to be 1.48 in test [1]; 1.43 in test [3]; 2.6 in [4]; 1.61 in test [5]; 1.45 in test [6]; 2.73 in [7]. The composite z-score turned out to be 3.67 in [8]; 4.7 in [9]; 3.03 in [10]; 0.748 with Albumin (Bos taurus); 2.12 in [12]; 1.06 in test [13]. In addition, the composite z-score in test [14] was determined as 0.742; in test [15], 3.88; in [16] it was 0.894; in the test on Sam68 (KHDRBS1), 1.33; in test [17] it was 1.55; in test [18] it was 1.12. Besides, the z-score in test [2] was -1.29. Further, the composite Z-score in test [11] is 6.76 (inactive).
As to `C=CCOC(=O)[C@H]1[C@@H]2C(=O)O[C@@H](c3ccccc3)[C@@H](c3ccccc3)N2[C@@H](c2ccc(OCCOC(=O)[C@@H]3C[C@@H]4C(=O)NCC(=O)N4[C@@H]3c3ccc(O)cc3)cc2)[C@]12C(=O)Nc1ccccc12`, the composite z-score is 0.919 in [1]; 0.733 in test [3]; 0.325 in test [4]; 0.0637 in [5]; -0.0573 in test [6]; -0.0192 in test [7]. The composite z-score in test [8] was -0.0216; in [9], 0.609; in test [10], -0.195; with Albumin (Bos taurus), 0.212; in test [12], 0.0006; in test [13], -0.168. Also, the composite z-score was found to be 0.475 in [14]; 2.45 in test [15]; 0.537 in test [16]; 1.29 in the test on Sam68 (KHDRBS1); 1.32 in [17]; 1.11 in [18]. In [2], the z-score is -1.34. In addition, the composite Z-score in test [11] is 1.07 (inactive).
For the compound `Cc1cc(C)c(C(O)C2C=CC3C(=O)N(C)C(=O)C3N2Nc2ccccc2)c(C)c1` (stereo not given), the composite z-score was -0.7 in test [1]; 0.627 in test [3]; 1.16 in test [4]; -0.0299 in [5]; 0.881 in [6]; 0.365 in test [7]. Moreover, the composite z-score in test [8] worked out at 1.45; in test [9] it was 1.23; in test [10] it was 0.821; with Albumin (Bos taurus), 0.72; in [12], 1.35; in [13] it was 0.818. Besides, the composite z-score in test [14] was found to be 0.784; in test [15], 1.2; in test [16], 0.781; with Sam68 (KHDRBS1) it was 0.485; in test [17], 0.452; in [18], 0.143. The same compound registered a z-score in [2] of 0.228. Besides, the composite Z-score in [11] was 2.43 (inactive).
Take `CC(C)N1CC=CC23O[C@@H]4C=CCOC(=O)[C@@H]4[C@H]2C(=O)N(CCO)[C@@H]3C1=O` (stereo not given in full): the composite z-score is 0.723 in [1]; -1.65 in test [3]; -0.248 in test [4]; 0.641 in [5]; -0.206 in [6]; -0.11 in [7]. Moreover, the composite z-score was -0.178 in test [8]; 0.0566 in [9]; -1.15 in test [10]; -0.0355 with Albumin (Bos taurus); -0.299 in test [12]; -0.14 in test [13]. For the same compound, the composite z-score is 0.9 in test [14]; 1.29 in test [15]; -0.252 in test [16]; 0.557 with Sam68 (KHDRBS1); -1.59 in [17]; -0.329 in [18]. The compound further yielded a z-score in test [2] of -0.0497. For the same compound, the composite Z-score in [11] was 0.604 (inactive).
